# Measured values reported in PubChem BioAssay AID1159580 (chemical genetic matrix, 2015).
# About 2,000 (36%) of roughly 5,500 compounds were called active. Inconclusive results (about 18%) are left out. The list shows a part of the results. A number with no mark means an inactive call. Rule as the data show it: active = normalized growth mostly below about 0.91 (no sharp cut-off); inconclusive = no clear call, values can overlap the other calls; inactive = mostly above about 0.92.
# Test: chemical genetic growth profiling, strain panel (AID 1159580);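 also: tested at 20 µM; growth read once vehicle control cultures reached saturation at 30 °C; 1 = growth at the plate median or of vehicle wells; lower values mean less growth of the strain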
# Conditions: S. cerevisiae deletion strains, growth OD
# [1] = locus YAR019C, strain CDC15, active compounds read low
# [2] = locus YBL105C, strain PKC1, active compounds read low
# [3] = locus YBR135W, strain CKS1, active compounds read low
# [4] = locus YBR136W, strain MEC1, active compounds read low
# [5] = locus YBR160W, strain CDC28, active compounds read low
# [6] = locus YDL017W, strain CDC7, active compounds read low
# [7] = locus YDL028C, strain MPS1, active compounds read low
# [8] = locus YDL101C, strain DUN1, active compounds read low
# [9] = locus YDL108W, strain KIN28, active compounds read low
# [10] = locus YDL132W, strain cdc53, active compounds read low
# [11] = locus YDL214C, strain PRR2, active compounds read low
# [12] = locus YDR052C, strain DBF4, active compounds read low
# [13] = locus YDR054C, strain cdc34, active compounds read low
# [14] = locus YDR226W, strain ADK1, active compounds read low
# [15] = locus YDR477W, strain SNF1, active compounds read low
# [16] = locus YER123W, strain YCK3, active compounds read low
# [17] = locus YER133W, strain GLC7, active compounds read low
# [18] = locus YFL009W, strain cdc4, active compounds read low
# [19] = locus YFL029C, strain CAK1, active compounds read low
# [20] = locus YFR003C, strain YPI1, active compounds read low
# [21] = locus YFR019W, strain FAB1, active compounds read low
# [22] = locus YFR028C, strain CDC14, active compounds read low
# [23] = locus YGR040W, strain KSS1, active compounds read low
# [24] = locus YGR052W, strain FMP48, active compounds read low
# [25] = locus YGR092W, strain DBF2, active compounds read low
# [26] = locus YHR030C, strain SLT2, active compounds read low
# [27] = locus YHR079C, strain IRE1, active compounds read low
# [28] = locus YHR082C, strain KSP1, active compounds read low
# [29] = locus YHR205W, strain SCH9, active compounds read low
# [30] = locus YIL147C, strain SLN1, active compounds read low
# [31] = locus YJL095W, strain BCK1, active compounds read low
# [32] = locus YJL128C, strain PBS2, active compounds read low
# [33] = locus YJL157C, strain FAR1, active compounds read low
# [34] = locus YJR016C, strain ILV3, active compounds read low
# [35] = locus YJR066W, strain TOR1 (second series), active compounds read low
# [36] = locus YJR066W, strain TOR1, active compounds read low
# [37] = locus YKL048C, strain ELM1, active compounds read low
# [38] = locus YKL067W, strain YNK1, active compounds read low
# [39] = locus YKL101W, strain HSL1, active compounds read low
# [40] = locus YKL193C, strain SDS22, active compounds read low
# [41] = locus YKL203C, strain TOR2, active compounds read low
# [42] = locus YLR113W, strain HOG1, active compounds read low
# [43] = locus YLR133W, strain CKI1, active compounds read low
# [44] = locus YLR403W, strain SFP1, active compounds read low
# [45] = locus YML070W, strain DAK1, active compounds read low
# [46] = locus YMR001C, strain CDC5, active compounds read low
# [47] = locus YMR205C, strain PFK2 (second series), active compounds read low
# [48] = locus YMR277W, strain FCP1, active compounds read low
# [49] = locus YNL006W, strain LST8, active compounds read low
# [50] = locus YNL020C, strain ARK1, active compounds read low
# [51] = locus YNL161W, strain CBK1, active compounds read low
# [52] = locus YNL183C, strain NPR1, active compounds read low
# [53] = locus YNL207W, strain RIO2, active compounds read low
# [54] = locus YNL222W, strain SSU72, active compounds read low
# [55] = locus YNL307C, strain MCK1 (second series), active compounds read low
# [56] = locus YOL078W, strain AVO1, active compounds read low
# [57] = locus YOL136C, strain PFK27, active compounds read low
# [58] = locus YOR061W, strain CKA2, active compounds read low
# [59] = locus YOR119C, strain RIO1, active compounds read low
# [60] = locus YOR231W, strain MKK1, active compounds read low
# [61] = locus YOR329C, strain SCD5, active compounds read low
# [62] = locus YPL031C, strain PHO85, active compounds read low
# [63] = locus YPL153C, strain RAD53, active compounds read low
# [64] = locus YPL204W, strain HRR25, active compounds read low
# [65] = locus YPL209C, strain IPL1, active compounds read low
# [66] = locus YPL256C, strain CLN2, active compounds read low
# [67] = locus YPR025C, strain CCL1, active compounds read low
# [68] = locus YPR106W, strain ISR1, active compounds read low
# [69] = locus YPR111W, strain DBF20, active compounds read low
# [70] = strain NNK1, active compounds read low
# [71] = strain TSCII, active compounds read low
smiles,measurement,setting,value
O=[N+]([O-])c1cccc(C2CC(c3ccccc3)=Nc3ccccc3S2)c1 (configuration not stated),normalized growth,[1],0.947
same,normalized growth,[2],0.953
same,normalized growth,[3],0.959
same,normalized growth,[4],0.974
same,normalized growth,[5],0.966
same,normalized growth,[6],0.97
same,normalized growth,[7],0.965
same,normalized growth,[8],0.95
same,normalized growth,[9],0.975
same,normalized growth,[10],0.952
same,normalized growth,[11],0.962
same,normalized growth,[12],0.973
same,normalized growth,[13],0.946
same,normalized growth,[14],0.953
same,normalized growth,[15],0.962
same,normalized growth,[16],1
same,normalized growth,[17],0.96
same,normalized growth,[18],0.959
same,normalized growth,[19],0.939
same,normalized growth,[20],0.973
same,normalized growth,[21],0.996
same,normalized growth,[22],0.948
same,normalized growth,[23],0.955
same,normalized growth,[24],1.06
same,normalized growth,[25],0.969
same,normalized growth,[26],0.976
same,normalized growth,[27],0.975
same,normalized growth,[28],0.997
same,normalized growth,[29],0.934
same,normalized growth,[30],0.969
same,normalized growth,[31],0.982
same,normalized growth,[32],0.93
same,normalized growth,[33],0.969
same,normalized growth,[34],0.954
same,normalized growth,[35],0.934
same,normalized growth,[36],0.974
same,normalized growth,[37],0.971
same,normalized growth,[38],0.968
same,normalized growth,[39],0.965
same,normalized growth,[40],0.954
same,normalized growth,[41],1.01
same,normalized growth,[42],0.927
same,normalized growth,[43],0.977
same,normalized growth,[44],0.95
same,normalized growth,[45],0.975
same,normalized growth,[46],0.946
same,normalized growth,[47],0.967
same,normalized growth,[48],0.952
same,normalized growth,[49],0.97
same,normalized growth,[50],0.963
same,normalized growth,[51],0.957
same,normalized growth,[52],0.985
same,normalized growth,[53],0.964
same,normalized growth,[54],0.958
same,normalized growth,[55],0.98
same,normalized growth,[56],0.952
same,normalized growth,[57],0.996
same,normalized growth,[58],0.949
same,normalized growth,[59],0.975
same,normalized growth,[60],0.983
same,normalized growth,[61],0.95
same,normalized growth,[62],0.961
same,normalized growth,[63],0.964
same,normalized growth,[64],0.979
same,normalized growth,[65],0.957
same,normalized growth,[66],0.939
same,normalized growth,[67],0.954
same,normalized growth,[68],0.967
same,normalized growth,[69],0.968
same,normalized growth,[70],0.963
same,normalized growth,[71],0.946
CC(C)(C)c1cc(C(=O)NNC(=O)c2cc(C(F)(F)F)cc(C(F)(F)F)c2)n(Cc2ccc(F)cc2)n1,normalized growth,"locus YAL013W, strain DEP1, active compounds read low",0.979
same,normalized growth,"locus YBR229C, strain ROT2, active compounds read low",1.03
same,normalized growth,"locus YCL061C, strain MRC1, active compounds read low",1.04
same,normalized growth,[8],0.964
same,normalized growth,"locus YDR150W, strain NUM1, active compounds read low",1.01
same,normalized growth,"locus YEL061C, strain CIN8, active compounds read low",0.979
same,normalized growth,"locus YGR078C, strain PAC10, active compounds read low",1.01
same,normalized growth,[26],1
same,normalized growth,"locus YHR087W, strain rtc3, active compounds read low",0.994
same,normalized growth,"locus YJR043C, strain POL32, active compounds read low",0.997
same,normalized growth,"locus YJR075W, strain HOC1, active compounds read low",1.08
same,normalized growth,"locus YLR039C, strain RIC1, active compounds read low",1.02
same,normalized growth,"locus YLR058C, strain SHM2 (second series), active compounds read low",1.04
same,normalized growth,"locus YLR085C, strain ARP6, active compounds read low",0.999
same,normalized growth,"locus YLR262C, strain YPT6, active compounds read low",1.02
same,normalized growth,"locus YML094W, strain GIM5, active compounds read low",0.987
same,normalized growth,"locus YMR219W, strain ESC1, active compounds read low",1
same,normalized growth,"locus YMR263W, strain SAP30, active compounds read low",1.02
same,normalized growth,"locus YNL153C, strain GIM3, active compounds read low",1
same,normalized growth,"locus YNL298W, strain CLA4 (second series), active compounds read low",0.984
same,normalized growth,"locus YNL322C, strain KRE1, active compounds read low",0.99
same,normalized growth,"locus YNR030W, strain Alg12, active compounds read low",0.997
same,normalized growth,"locus YPL055C, strain LGE1, active compounds read low",0.976
same,normalized growth,"locus YPL241C, strain CIN2, active compounds read low",1.01
same,normalized growth,"locus YPR135W, strain CTF4, active compounds read low",0.927
CC(C)(C)c1cc(C(=O)Nc2ccc3c(c2)OCO3)n(Cc2ccc(F)cc2)n1,normalized growth,[1],0.987
same,normalized growth,[2],0.968
same,normalized growth,[3],0.979
same,normalized growth,[4],0.99
same,normalized growth,[5],0.98
same,normalized growth,[6],0.989
same,normalized growth,[7],0.991
same,normalized growth,[8],0.997
same,normalized growth,[9],0.986
same,normalized growth,[10],0.972
same,normalized growth,[11],0.908
same,normalized growth,[12],0.988
same,normalized growth,[13],0.993
same,normalized growth,[14],0.983
same,normalized growth,[15],0.938
same,normalized growth,[16],0.906
same,normalized growth,[17],0.955
same,normalized growth,[18],0.994
same,normalized growth,[19],0.98
same,normalized growth,[20],0.991
same,normalized growth,[21],0.938
same,normalized growth,[22],0.978
same,normalized growth,[23],0.916
same,normalized growth,[24],0.997
same,normalized growth,[25],0.902
same,normalized growth,[26],0.878
same,normalized growth,[27],0.926
same,normalized growth,[28],0.984
same,normalized growth,[29],0.86
same,normalized growth,[30],0.99
same,normalized growth,[31],0.877
same,normalized growth,[32],0.977
same,normalized growth,[33],0.909
same,normalized growth,[34],0.981
same,normalized growth,[35],0.889
same,normalized growth,[36],0.999
same,normalized growth,[37],0.931
same,normalized growth,[38],0.94
same,normalized growth,[39],0.891
same,normalized growth,[40],0.987
same,normalized growth,[41],0.994
same,normalized growth,[42],0.858 (active)
same,normalized growth,[43],0.918
same,normalized growth,[44],0.906
same,normalized growth,[45],0.895
same,normalized growth,[46],0.982
same,normalized growth,[47],0.926
same,normalized growth,[48],0.971
same,normalized growth,[49],0.987
same,normalized growth,[50],0.889
same,normalized growth,[51],0.969
same,normalized growth,[52],0.928
same,normalized growth,[53],0.986
same,normalized growth,[54],0.983
same,normalized growth,[55],0.9
same,normalized growth,[56],0.981
same,normalized growth,[57],0.892
same,normalized growth,[58],0.874
same,normalized growth,[59],0.992
same,normalized growth,[60],0.876
same,normalized growth,[61],0.96
same,normalized growth,[62],0.934
same,normalized growth,[63],0.923
same,normalized growth,[64],0.909
same,normalized growth,[65],0.968
same,normalized growth,[66],0.887
same,normalized growth,[67],0.995
same,normalized growth,[68],0.964
same,normalized growth,[69],0.936
same,normalized growth,[70],0.974
same,normalized growth,[71],0.986
